Assay results published in PubChem BioAssay.
Inconclusive results are not listed. The source made the active and inactive calls. Unless noted, the limit is not given here; nearly all actives have IC50 up to about 30 µM.

assay: JHH-DIPG-1 glioma cell viability, MIPE5.0 library, CellTiter-Glo luminescence, qHTS (AID 1347067; cut-off not given, nearly all actives have AC50 up to about 26 µM;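 also: cells exposed to compound for 48 hours before readout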); settings: JHH-DIPG-1 glioma viability, CellTiter-Glo ATP luminescence

Compound | outcome | AC50
Cn1cc(C2=C(c3c4n(c5ccccc35)CCC(CN)C4)C(=O)NC2=O)c2ccccc21 (stereo not drawn) | inactive | –
COc1cc2ncn(-c3cc(OCc4ccccc4S(C)(=O)=O)c(C#N)s3)c2cc1OC | inactive | –
COc1ccc(COc2ccc(Cc3cnc(N)nc3N)cc2OC)cc1 | inactive | –
Cn1c(=O)c(Oc2ccc(F)cc2F)cc2cnc(NC3CCOCC3)nc21 | inactive | –
CN(C)CCOc1ccc(-c2nc(-c3ccc4c(c3)CC/C4=N\O)c(-c3ccncc3)[nH]2)cc1 | – | 16.6 µM (active)
COc1ccc(-c2oc3ncnc(N)c3c2-c2ccc(NC(=O)Nc3cc(C(F)(F)F)ccc3F)cc2)cc1 | – | 9.34 µM (active)

assay: growth inhibition of DIPG cells – cell-based, MIPE5.0 library, qHTS (AID 1347068); settings: SU-DIPG-XXV viability;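 as to IC50: cells exposed to compound for 48 hours before viability readout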

Compound | outcome | IC50
Cn1cc(C2=C(c3c4n(c5ccccc35)CCC(CN)C4)C(=O)NC2=O)c2ccccc21 (stereo not drawn) | inactive | –
COc1cc2ncn(-c3cc(OCc4ccccc4S(C)(=O)=O)c(C#N)s3)c2cc1OC | inactive | –
COc1ccc(COc2ccc(Cc3cnc(N)nc3N)cc2OC)cc1 | inactive | –
O=C1NC(=O)C(c2c[nH]c3ccccc23)=C1c1c[nH]c2ccccc12 | – | 18.6 µM (active)
Cn1c(=O)c(Oc2ccc(F)cc2F)cc2cnc(NC3CCOCC3)nc21 | inactive | –
NC(=O)c1ccc(-c2nc(-c3ccc4c(c3)OCO4)c(-c3ccccn3)[nH]2)cc1 | inactive | –
Cn1cc(/C=C2\C(=O)Nc3cccnc32)c2ccccc21 | inactive | –
